This is an account of results in publication PMC11006913.

Common to all, as to assay: PBM; 200 nM protein, PBS
Common to all, as to conditions: dsDNA, one strand shown

Assay [1] addresses HOXB9 (Homo sapiens, UniProt P17482 171-250, T197M).
The target of assay [2] is HOXC9 (Homo sapiens, UniProt P31274 178-260, K195R).
Assay [3] deals with T1, VENTX (Homo sapiens, UniProt O95231 78-163).
T1 sequence: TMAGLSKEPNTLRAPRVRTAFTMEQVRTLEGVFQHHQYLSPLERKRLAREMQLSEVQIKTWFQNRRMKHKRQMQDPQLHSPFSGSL

Assay [4] addresses T2, PAX4 (Homo sapiens, UniProt O43316 9-242, R200K).
T2 sequence: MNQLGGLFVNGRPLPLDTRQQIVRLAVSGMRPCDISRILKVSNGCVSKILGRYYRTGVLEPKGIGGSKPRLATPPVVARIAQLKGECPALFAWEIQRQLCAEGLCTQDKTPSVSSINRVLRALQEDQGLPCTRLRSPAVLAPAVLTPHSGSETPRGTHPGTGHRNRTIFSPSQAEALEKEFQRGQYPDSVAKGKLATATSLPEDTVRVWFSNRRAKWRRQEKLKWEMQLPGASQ

In assay [5] the target is T3, VENTX (Homo sapiens, UniProt O95231 78-163, Y115F).
T3 sequence: T1 sequence with Y38F

Assay [6] deals with T4, PAX4 (Homo sapiens, UniProt O43316 9-242).
T4 sequence: T2 sequence with K192R

Assay [7] deals with HOXB9 (Homo sapiens, UniProt P17482 171-250).
Chain of HOXB9 (Homo sapiens, UniProt P17482 171-250) (P17482 171-250): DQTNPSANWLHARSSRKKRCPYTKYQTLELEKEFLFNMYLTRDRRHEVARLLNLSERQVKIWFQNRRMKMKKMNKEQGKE
Assay [8] has as its target T5, PAX4 (Homo sapiens, UniProt O43316 9-242, R200Q).
T5 sequence: T2 sequence with K192Q

For assay [9], the target named is HOXC9 (Homo sapiens, UniProt P31274 178-260, R193K).
Chain of HOXC9 (Homo sapiens, UniProt P31274 178-260, R193K) (P31274 178-260 R193K): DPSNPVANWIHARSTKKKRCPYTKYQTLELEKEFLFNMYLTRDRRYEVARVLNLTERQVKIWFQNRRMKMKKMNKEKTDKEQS
Assay [10] deals with T6, PAX4 (Homo sapiens, UniProt O43316 9-242, F177V).
T6 sequence: T2 sequence with F169V, K192R

Another assay concerns the target HOXC10 (Homo sapiens, UniProt Q9NYD6 254-340, K271E).
The target of assay [11] is T7, PAX4 (Homo sapiens, UniProt O43316 9-242, F177Y).
T7 sequence: T2 sequence with F169Y, K192R

The next assay addresses VAX1 (Homo sapiens, UniProt Q5SQQ9 86-172).
The target of assay [12] is HOXB9 (Homo sapiens, UniProt P17482 171-250, R186Q).
Chain of HOXB9 (Homo sapiens, UniProt P17482 171-250, R186Q) (P17482 171-250 R186Q): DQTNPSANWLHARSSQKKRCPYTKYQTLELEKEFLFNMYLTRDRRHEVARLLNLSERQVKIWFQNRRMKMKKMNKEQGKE
The target in assay [13] is HOXC9 (Homo sapiens, UniProt P31274 178-260, R222W).
Chain of HOXC9 (Homo sapiens, UniProt P31274 178-260, R222W) (P31274 178-260 R222W): as the sequence (P31274 178-260 R193K) above, with K16R, R45W counted along it
The target in assay [14] is T8, PAX4 (Homo sapiens, UniProt O43316 9-242, R227W).
T8 sequence: T2 sequence with K192R, R219W

Assay [15] addresses HOXA2 (Homo sapiens, UniProt O43364 129-215, Y150S).
The target of assay [16] is HOXA2 (Homo sapiens, UniProt O43364 129-215).
Chain of HOXA2 (Homo sapiens, UniProt O43364 129-215) (O43364 129-215): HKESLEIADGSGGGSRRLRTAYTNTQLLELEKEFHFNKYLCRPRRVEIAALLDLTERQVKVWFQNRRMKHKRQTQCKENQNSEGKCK
Assay [17] concerns the target NKX2-5 (Homo sapiens, UniProt P52952 125-210, R139K).
For assay [18], the target named is NKX2-5 (Homo sapiens, UniProt P52952 125-210).
Chain of NKX2-5 (Homo sapiens, UniProt P52952 125-210) (P52952 125-210): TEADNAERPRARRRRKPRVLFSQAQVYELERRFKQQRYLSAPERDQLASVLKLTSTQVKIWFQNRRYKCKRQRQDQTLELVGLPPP

Changes are numbered by the printed parent chain.

Chain of HOXC10 (Q9NYD6 254-340 K271E): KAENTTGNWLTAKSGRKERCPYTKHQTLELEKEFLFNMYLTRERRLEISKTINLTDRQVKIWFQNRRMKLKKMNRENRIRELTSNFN
Chain of HOXA2 (Homo sapiens, UniProt O43364 129-215, Y150S) (O43364 129-215 Y150S): as the sequence (O43364 129-215) above, with Y22S counted along it
Chain of HOXB9 (Homo sapiens, UniProt P17482 171-250, T197M) (P17482 171-250 T197M): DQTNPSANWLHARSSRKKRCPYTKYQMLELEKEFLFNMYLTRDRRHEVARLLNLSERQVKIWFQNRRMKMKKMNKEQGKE
Chain of HOXC9 (Homo sapiens, UniProt P31274 178-260, K195R) (P31274 178-260 K195R): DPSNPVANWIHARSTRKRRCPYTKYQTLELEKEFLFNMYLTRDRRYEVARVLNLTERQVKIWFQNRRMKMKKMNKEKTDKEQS
Chain of VAX1 (Q5SQQ9 86-172): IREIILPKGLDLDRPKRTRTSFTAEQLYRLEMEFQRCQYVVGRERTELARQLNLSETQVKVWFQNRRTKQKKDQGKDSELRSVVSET
Chain of NKX2-5 (Homo sapiens, UniProt P52952 125-210, R139K) (P52952 125-210 R139K): as the sequence (P52952 125-210) above, with R15K counted along it

Regarding TAATTAAA, the binding signal was 10.3 upbm affinity estimate (log intensity, higher = more binding, comparable within an allelic series) with HOXB9 [1]; 13.1 upbm affinity estimate (log intensity, higher = more binding, comparable within an allelic series) in the assay with HOXC9 [2]; 12.5 upbm affinity estimate (log intensity, higher = more binding, comparable within an allelic series) with VENTX [3]; 12 upbm affinity estimate (log intensity, higher = more binding, comparable within an allelic series) with PAX4 [4]; 11.9 upbm affinity estimate (log intensity, higher = more binding, comparable within an allelic series) in the assay with VENTX [5]; 12.5 upbm affinity estimate (log intensity, higher = more binding, comparable within an allelic series) with PAX4 [6]. The binding signal with HOXB9 [7] is 12.4 upbm affinity estimate (log intensity, higher = more binding, comparable within an allelic series); with PAX4 [8], 12.4 upbm affinity estimate (log intensity, higher = more binding, comparable within an allelic series); with HOXC9 [9], 13 upbm affinity estimate (log intensity, higher = more binding, comparable within an allelic series); in the assay with PAX4 [10] it was 11 upbm affinity estimate (log intensity, higher = more binding, comparable within an allelic series); with HOXC10 it was 12.7 upbm affinity estimate (log intensity, higher = more binding, comparable within an allelic series); with PAX4 [11] it was 11.3 upbm affinity estimate (log intensity, higher = more binding, comparable within an allelic series). The binding signal with VAX1 was 13.3 upbm affinity estimate (log intensity, higher = more binding, comparable within an allelic series); with HOXB9 [12] it was 12.1 upbm affinity estimate (log intensity, higher = more binding, comparable within an allelic series); with HOXC9 [13], 11.5 upbm affinity estimate (log intensity, higher = more binding, comparable within an allelic series); with PAX4 [14], 11.2 upbm affinity estimate (log intensity, higher = more binding, comparable within an allelic series); with HOXA2 [15] it was 10.9 upbm affinity estimate (log intensity, higher = more binding, comparable within an allelic series); with HOXA2 [16] it was 12.9 upbm affinity estimate (log intensity, higher = more binding, comparable within an allelic series).
Turning to CAATACTC, the binding signal with NKX2-5 [17] was 10.2 upbm affinity estimate (log intensity, higher = more binding, comparable within an allelic series); with NKX2-5 [18] it was 10.2 upbm affinity estimate (log intensity, higher = more binding, comparable within an allelic series).
Consider GTAATTAC, for which the binding signal with HOXB9 [1] is 10.6 upbm affinity estimate (log intensity, higher = more binding, comparable within an allelic series); with HOXC9 [2], 13.1 upbm affinity estimate (log intensity, higher = more binding, comparable within an allelic series); with VENTX [3], 12.9 upbm affinity estimate (log intensity, higher = more binding, comparable within an allelic series); with PAX4 [4] it was 12 upbm affinity estimate (log intensity, higher = more binding, comparable within an allelic series); in the assay with VENTX [5] it was 12.4 upbm affinity estimate (log intensity, higher = more binding, comparable within an allelic series); in the assay with PAX4 [6] it was 12.5 upbm affinity estimate (log intensity, higher = more binding, comparable within an allelic series). Besides, the binding signal in the assay with HOXB9 [7] was 12.3 upbm affinity estimate (log intensity, higher = more binding, comparable within an allelic series); in the assay with PAX4 [8], 12.5 upbm affinity estimate (log intensity, higher = more binding, comparable within an allelic series); with HOXC9 [9], 13.2 upbm affinity estimate (log intensity, higher = more binding, comparable within an allelic series); with PAX4 [10] it was 10.6 upbm affinity estimate (log intensity, higher = more binding, comparable within an allelic series); in the assay with HOXC10, 12.6 upbm affinity estimate (log intensity, higher = more binding, comparable within an allelic series); with PAX4 [11], 11.1 upbm affinity estimate (log intensity, higher = more binding, comparable within an allelic series). In addition, the binding signal in the assay with VAX1 was 13.9 upbm affinity estimate (log intensity, higher = more binding, comparable within an allelic series); with HOXB9 [12], 12.1 upbm affinity estimate (log intensity, higher = more binding, comparable within an allelic series); with HOXC9 [13], 11 upbm affinity estimate (log intensity, higher = more binding, comparable within an allelic series); with PAX4 [14], 11 upbm affinity estimate (log intensity, higher = more binding, comparable within an allelic series); with HOXA2 [15] it was 11.2 upbm affinity estimate (log intensity, higher = more binding, comparable within an allelic series); in the assay with HOXA2 [16] it was 13.4 upbm affinity estimate (log intensity, higher = more binding, comparable within an allelic series).
TATGAAGA: the binding signal with NKX2-5 [17] was 10.8 upbm affinity estimate (log intensity, higher = more binding, comparable within an allelic series); in the assay with NKX2-5 [18], 10.7 upbm affinity estimate (log intensity, higher = more binding, comparable within an allelic series).
With TAATTACA, the binding signal in the assay with HOXB9 [1] is 10.3 upbm affinity estimate (log intensity, higher = more binding, comparable within an allelic series); with HOXC9 [2] it was 12.9 upbm affinity estimate (log intensity, higher = more binding, comparable within an allelic series); with VENTX [3], 12.7 upbm affinity estimate (log intensity, higher = more binding, comparable within an allelic series); with PAX4 [4], 11.9 upbm affinity estimate (log intensity, higher = more binding, comparable within an allelic series); with VENTX [5] it was 12.2 upbm affinity estimate (log intensity, higher = more binding, comparable within an allelic series); with PAX4 [6], 12.4 upbm affinity estimate (log intensity, higher = more binding, comparable within an allelic series). Further, the binding signal with HOXB9 [7] was 12.1 upbm affinity estimate (log intensity, higher = more binding, comparable within an allelic series); with PAX4 [8], 12.3 upbm affinity estimate (log intensity, higher = more binding, comparable within an allelic series); with HOXC9 [9], 12.9 upbm affinity estimate (log intensity, higher = more binding, comparable within an allelic series); in the assay with PAX4 [10], 10.8 upbm affinity estimate (log intensity, higher = more binding, comparable within an allelic series); with HOXC10, 12.3 upbm affinity estimate (log intensity, higher = more binding, comparable within an allelic series); with PAX4 [11], 11.2 upbm affinity estimate (log intensity, higher = more binding, comparable within an allelic series). For the same sequence, the binding signal in the assay with VAX1 is 13.6 upbm affinity estimate (log intensity, higher = more binding, comparable within an allelic series); with HOXB9 [12], 11.8 upbm affinity estimate (log intensity, higher = more binding, comparable within an allelic series); with HOXC9 [13], 11 upbm affinity estimate (log intensity, higher = more binding, comparable within an allelic series); with PAX4 [14] it was 11.2 upbm affinity estimate (log intensity, higher = more binding, comparable within an allelic series); with HOXA2 [15], 11 upbm affinity estimate (log intensity, higher = more binding, comparable within an allelic series); with HOXA2 [16], 13.3 upbm affinity estimate (log intensity, higher = more binding, comparable within an allelic series).
